Drawing on PubChem BioAssay (Tox21), this text covers Potency for 6 molecules.

The nature of experiment [1]: cAMP Responsive Elements (CRE) small molecule antagonists, cell-based qHTS assay: qHTS cell viability counter screen (AID 2060913). Further: nearly all actives have a fitted effect of over 40% in size. The following applies: CRE-bla HEK293T viability, CellTiter-Glo luminescence, 5 h; series mostly up to 92.4 µM. In outline: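 HEK293T CRE-bla, 2,000 cells/well, 18 h preincubation; cpd in DMSO + NKH477 0.25 uM final, 3 h 37 C/5% CO2; LiveBLAzer 2 h RT, then CellTiter-Glo 30 min RT, luminescence.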
(qHTS replaces the single test concentration by a dilution series.)

Experiment [2] in a line: cAMP Responsive Elements (CRE) small molecule agonists, cell-based qHTS assay: qHTS cell viability counter screen (AID 2060914). Further: nearly all actives have a fitted effect of over 50% in size. Conditions: CRE-bla HEK293T viability, CellTiter-Glo luminescence, 5 h; series mostly up to 92.4 µM. In outline: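 Cytotoxicity counter screen multiplexed with the CRE-bla reporter assay in HEK 293T cells: 3 h compound exposure at 37 °C, followed by CellTiter-Glo luminescence measured in the same wells.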

Inconclusive results are not listed. Entries that show only a call come without a potency. Active and inactive are the calls of the source. The call rests on the fitted dose curve; in most records, active means well fitted cell-killing curve with a large enough effect in the repeat runs; inconclusive means weak or mixed curves, or effect the other way; inactive means flat fitted curve, though single readings scatter.

Consider `CSc1cnc(C)cn1`, for which the Potency entry in experiment [1] and in experiment [2] was “inactive” each time.

For the molecule `O=C(c1ccc2c(c1)C(=O)OC2=O)c1ccc2c(c1)C(=O)OC2=O`, the Potency result in experiment [1] and in experiment [2] was “inactive” each time.

Turning to `O=C(O)Cn1cnnn1`, the Potency result in experiment [1] and in experiment [2] was “inactive” in each case.

As to `C=C(C)C1CC=C(C)CC1` (configuration not stated), the Potency result in experiment [1] and in experiment [2] was “inactive” throughout.

As for `COC(=O)C1=C(C)NC(C)=C(C(=O)OC)C1c1ccccc1[N+](=O)[O-]`, the Potency result in experiment [1] and in experiment [2] was “inactive” each time.

Consider `Cc1cc2c(cc1C(F)(F)F)N(C(=O)Nc1ccc(Oc3cccnc3C)nc1)CC2`, for which the Potency entry in experiment [1] and in experiment [2] was “inactive” each time.
